Assay [1] is described as follows: ATG_PBREM_CIS: Attagene CIS-FACTORIAL HepG2 Assay for human Phenobarbital-responsive Enhancer Module (PBREM) (AID 2282955). The following applies: HepG2 PBREM cis-reporter, Attagene multiplexed transcription; actives raise or lower the signal. The procedure, abridged:
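Multiplexed cis-reporter readout in human hepatoma HepG2 cells; PBREM-regulated transcript quantified after 24 h exposure by fluorescent RT-PCR fragment analysis. Signal changes up or down fitted relative to DMSO.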

Assay [2] has as its target Paired box protein Pax-6 (Homo sapiens) (UniProt P26367). Put plainly: ATG_Pax6_CIS: Attagene CIS-FACTORIAL HepG2 Assay for human Paired Box 6 (PAX6) (AID 2282956). The note with it: HepG2 CIS-FACTORIAL PAX6 reporter transcription, RNA readout; actives raise or lower the signal. The procedure, abridged: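 Transient MRTU transfection of HepG2 → compound exposure 24 h → TriZol RNA, oligo(dT) RT → PCR, 6-FAM primer extension, HpaI cut → capillary electrophoresis; activity fitted both directions against DMSO.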

Assay [3] in a line: ATG_PXRE_CIS: Attagene CIS-FACTORIAL HepG2 Assay for human Pregnane X Receptor Element (PXRE) (AID 2282957). The following applies: HepG2 Attagene CIS-FACTORIAL PXRE reporter, mRNA; actives raise or lower the signal. Summed up: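 Transfect HepG2 with MRTUs (cis promoter elements); dose chemical, incubate 24 h; isolate RNA, RT with oligo(dT), PCR, 6-FAM label, HpaI cut, CE. Gain/loss fit vs DMSO.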

A short description of assay [4]: ATG_PPRE_CIS: Attagene CIS-FACTORIAL HepG2 Assay for human Peroxisome Proliferator-activated Response Element (PPRE) (AID 2282958). The note with it: HepG2 PPRE cis-element reporter, Attagene transcription factor profiling; actives raise or lower the signal. Summed up: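 DMSO served as negative control and baseline for bidirectional curve fitting. Signal came from PPRE-regulated reporter mRNA in HepG2 cells, measured 24 h post-dosing by RT-PCR, 6-FAM primer extension and capillary electrophoresis.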

Assay [5] can be described thus: ATG_RORE_CIS: Attagene CIS-FACTORIAL HepG2 Assay for human RAR-related Orphan Receptor Element (RORE) (AID 2282959). The following applies: HepG2 Attagene cis-factorial RORE reporter, mRNA; actives raise or lower the signal. The procedure, abridged:
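Transfect HepG2 with MRTUs; treat 24 h; extract RNA; RT with oligo(dT); PCR with reporter-specific primers; 6-FAM primer extension; HpaI digest 2 h at 37 C; capillary electrophoresis. Fit vs DMSO, bidirectional.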

A short description of assay [6]: ATG_Sox_CIS: Attagene CIS-FACTORIAL HepG2 Assay for human SRY-box transcription factor (SOX) (AID 2282960). The note with it: HepG2 Attagene cis-factorial SOX reporter, mRNA; actives raise or lower the signal. The procedure, abridged: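 Fluorescence-labelled cDNA fragments from reporter transcripts, sized by CE, give the signal. Cells: HepG2, transiently transfected with cis-regulated reporter units. Exposure 24 h; DMSO negative control; bidirectional curve fitting.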

The target in assay [7] is Transcription factor Sp1 (Homo sapiens) (UniProt P08047). The assay is described as follows: ATG_Sp1_CIS: Attagene CIS-FACTORIAL HepG2 Assay for human Specificity Protein 1 (Sp1) (AID 2282961). The note with it: HepG2 Sp1 cis-reporter transcription, actives raise or lower the signal. The procedure, abridged: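 Chemicals are dosed onto HepG2 cells transfected with multiple cis-promoter reporter constructs, and after 24 h reporter RNA is reverse-transcribed, PCR-amplified and resolved by capillary electrophoresis for fluorescence quantitation; activity is scored up or down against DMSO.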
Sequence of Transcription factor Sp1 (Homo sapiens) (P08047 whole entry, looked up): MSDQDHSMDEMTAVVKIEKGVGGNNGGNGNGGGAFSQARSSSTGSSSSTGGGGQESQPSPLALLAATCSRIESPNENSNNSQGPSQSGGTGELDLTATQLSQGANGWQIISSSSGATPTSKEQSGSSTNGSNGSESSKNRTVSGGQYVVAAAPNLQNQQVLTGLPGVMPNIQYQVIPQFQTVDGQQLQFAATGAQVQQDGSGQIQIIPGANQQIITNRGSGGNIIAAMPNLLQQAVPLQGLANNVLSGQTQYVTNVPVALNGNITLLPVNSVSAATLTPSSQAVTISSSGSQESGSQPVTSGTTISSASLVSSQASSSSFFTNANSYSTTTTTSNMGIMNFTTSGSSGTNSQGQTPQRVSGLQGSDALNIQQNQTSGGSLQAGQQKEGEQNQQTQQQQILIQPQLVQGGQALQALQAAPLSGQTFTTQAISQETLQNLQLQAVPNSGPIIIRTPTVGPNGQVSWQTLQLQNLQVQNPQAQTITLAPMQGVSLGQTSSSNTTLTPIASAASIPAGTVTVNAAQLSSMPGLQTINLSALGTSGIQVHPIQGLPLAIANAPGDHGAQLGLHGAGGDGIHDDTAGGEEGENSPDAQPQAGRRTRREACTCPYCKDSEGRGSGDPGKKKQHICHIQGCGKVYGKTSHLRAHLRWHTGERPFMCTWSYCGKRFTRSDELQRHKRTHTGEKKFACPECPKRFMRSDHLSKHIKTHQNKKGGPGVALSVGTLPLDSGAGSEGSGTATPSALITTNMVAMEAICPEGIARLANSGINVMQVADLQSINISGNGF

The nature of assay [8]: ATG_SREBP_CIS: Attagene CIS-FACTORIAL HepG2 Assay for human Sterol Regulatory Element Binding (SREBP) (AID 2282962). The following applies: HepG2 Attagene cis-factorial SREBP reporter, mRNA; actives raise or lower the signal. The procedure, abridged: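 Transfected HepG2 (cis-regulated reporter library, endogenous TFs) → compound 24 h → total RNA → oligo(dT) RT → reporter-specific PCR → FAM primer extension, HpaI cut → CE fluorescence. Fit bidirectional vs DMSO.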

For assay [9], the target named is Signal transducer and activator of transcription 3 (Homo sapiens) (UniProt P40763). The assay is described as follows: ATG_STAT3_CIS: Attagene CIS-FACTORIAL HepG2 Assay for human Signal Transducer and Activator of Transcription 3 (STAT3) (AID 2282963). The note with it: HepG2, Attagene cis-factorial STAT3 reporter transcription; actives raise or lower the signal. The procedure, abridged:
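Endogenous STAT3-responsive cis-element activity was read in transiently transfected HepG2 cells after 24 h treatment. Reporter transcripts were quantified via RT-PCR and capillary electrophoresis, with DMSO as negative control and bidirectional curve fitting.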

A short description of assay [10]: ATG_TA_CIS: Attagene CIS-FACTORIAL HepG2 Assay for human TA Basal Promoter (AID 2282964). The following applies: HepG2 Attagene CIS-factorial TA basal promoter reporter; actives raise or lower the signal. The procedure, abridged: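 Transfected HepG2, 24 h compound exposure; RNA → RT-PCR → FAM primer extension → HpaI cut → CE fluorescence. Gain/loss-of-signal fitted against DMSO negative control. Background-control readout.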

Active and inactive are the calls of the source. Rule for the calls: active = hit-call score of the fitted dose curve at least 0.9, where 1 is the maximum; inactive = score below 0.9.

Sequence of Signal transducer and activator of transcription 3 (Homo sapiens) (P40763 whole entry, looked up): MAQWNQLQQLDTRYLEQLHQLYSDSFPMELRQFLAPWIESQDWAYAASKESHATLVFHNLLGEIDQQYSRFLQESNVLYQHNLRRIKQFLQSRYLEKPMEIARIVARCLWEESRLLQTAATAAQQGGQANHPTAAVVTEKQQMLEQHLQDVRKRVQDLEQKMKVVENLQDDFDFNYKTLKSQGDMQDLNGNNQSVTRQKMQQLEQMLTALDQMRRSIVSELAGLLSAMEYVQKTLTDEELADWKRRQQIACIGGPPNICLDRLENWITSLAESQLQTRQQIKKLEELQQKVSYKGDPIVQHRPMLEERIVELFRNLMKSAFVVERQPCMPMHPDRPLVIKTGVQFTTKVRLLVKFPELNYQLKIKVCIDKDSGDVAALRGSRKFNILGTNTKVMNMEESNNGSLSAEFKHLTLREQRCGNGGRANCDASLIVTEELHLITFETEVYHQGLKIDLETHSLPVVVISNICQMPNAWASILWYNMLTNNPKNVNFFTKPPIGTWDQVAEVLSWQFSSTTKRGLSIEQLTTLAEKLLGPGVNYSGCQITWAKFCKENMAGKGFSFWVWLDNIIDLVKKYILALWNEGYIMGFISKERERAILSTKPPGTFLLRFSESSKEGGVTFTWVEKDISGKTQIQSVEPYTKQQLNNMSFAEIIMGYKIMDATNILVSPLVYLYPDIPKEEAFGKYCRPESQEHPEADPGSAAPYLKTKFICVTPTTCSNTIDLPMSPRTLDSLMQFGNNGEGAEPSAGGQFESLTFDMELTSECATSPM
Sequence of Paired box protein Pax-6 (Homo sapiens) (P26367 whole entry, looked up): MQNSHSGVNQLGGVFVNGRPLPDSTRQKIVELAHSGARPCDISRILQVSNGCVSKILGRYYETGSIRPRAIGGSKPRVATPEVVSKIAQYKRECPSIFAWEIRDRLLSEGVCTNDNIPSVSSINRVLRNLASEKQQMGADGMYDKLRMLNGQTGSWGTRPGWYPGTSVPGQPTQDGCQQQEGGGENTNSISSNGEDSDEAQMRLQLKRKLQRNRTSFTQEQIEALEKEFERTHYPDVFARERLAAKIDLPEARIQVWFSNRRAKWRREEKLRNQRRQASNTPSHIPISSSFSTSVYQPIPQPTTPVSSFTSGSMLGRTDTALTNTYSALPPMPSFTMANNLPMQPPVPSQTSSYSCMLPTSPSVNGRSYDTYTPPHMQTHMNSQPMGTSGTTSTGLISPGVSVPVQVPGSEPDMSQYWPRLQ

In the case of `CC1(C)C(C(=O)OC(C#N)c2cccc(Oc3ccccc3)c2)C1(C)C` (stereo not given), the outcome in assay [1], in assay [2], in assay [5], in assay [6], in assay [7] and in assay [8] was inactive. For the same compound, the result in assay [9] and in assay [10] was inactive. The results for the AC50 in assay [3] and in assay [4] were 1.74 µM (active) and 11 µM (active), respectively.

Turning to `CCOc1nc(C(Cl)(Cl)Cl)ns1`, the result in assay [1], in assay [2], in assay [4], in assay [6], in assay [7] and in assay [8] was inactive. For the same compound, the outcome in assay [9] and in [10] was inactive. The results for the AC50 in assay [3] and in [5] were 33.5 µM (active) and 70.3 µM (active), respectively.

Take `CSC(=O)c1c(C(F)F)nc(C(F)(F)F)c(C(=O)SC)c1CC(C)C`: the result in [1], in assay [2], in [4], in [5], in [6] and in assay [7] was inactive. The result in [8], in [9] and in [10] was inactive. Moreover, in [3], the AC50 (in general, the concentration giving half of the maximal activity seen) was 0.451 µM (active).

`COCC(=O)N(c1c(C)cccc1C)C(C)C(=O)OC` (stereo not given): the result in assay [1], in assay [2], in assay [4], in assay [5], in assay [6] and in assay [7] was inactive. For the same compound, the compound was called inactive in [8], in [9] and in assay [10]. Also, the AC50 in [3] was 9.28 µM (active).

Consider `Nc1cnn(-c2ccccc2)c(=O)c1Cl`, for which the outcome in assay [1], in assay [2], in [4], in assay [5], in assay [6] and in [7] was inactive. The compound was called inactive in assay [8], in assay [9] and in assay [10]. In addition, the AC50 in [3] was 81.5 µM (active).

Regarding `CC(C)Oc1cccc(NC(=O)c2ccccc2C(F)(F)F)c1`, the outcome in assay [1], in assay [2], in assay [6], in assay [7], in assay [8] and in [9] was inactive. Moreover, in [10], the outcome was inactive. Also, the concentration at half-maximal activity (AC50) was 4.22 µM (active) in [3], 21.3 µM (active) in assay [4] and 33.6 µM (active) in [5].

Regarding `CCNC(=O)NC(=O)C(C#N)=NOC`, the outcome in assay [1], in [2], in assay [3], in assay [4], in assay [5] and in [6] was inactive. Besides, the compound was called inactive in assay [7], in assay [8], in assay [9] and in [10].

For the compound `CCN(CC)C(=O)C(C)Oc1cccc2ccccc12` (stereo not given), the AC50 in assay [1] was 0.949 µM (active); in [3], 0.163 µM (active); in assay [4] it was 50 µM (active); in [5], 28 µM (active); in assay [8] it was 28.8 µM (active). In addition, the compound was classed as inactive in assay [2], in assay [6], in assay [7], in assay [9] and in assay [10].

For the compound `COCc1cnc(C2=NC(C)(C(C)C)C(=O)N2)c(C(=O)O)c1` (stereo not given), the outcome in assay [1], in assay [2], in [3], in assay [4], in assay [5] and in [6] was inactive. Further, the outcome in assay [7], in assay [8], in [9] and in assay [10] was inactive.

Turning to `CC(C)NC(=O)N1CC(=O)N(c2cc(Cl)cc(Cl)c2)C1=O`, the AC50 in assay [1] was 11.8 µM (active); in assay [3], 5.44 µM (active); in assay [4] it was 23.2 µM (active). The compound was called inactive in assay [2], in assay [5], in [6], in [7], in [8] and in assay [9]. For the same compound, the call in assay [10] was inactive.

Regarding `CC(C)N1C(=O)N(c2ccccc2)CSC1=NC(C)(C)C`, the outcome in [1], in assay [2], in assay [4], in assay [5], in [6] and in [7] was inactive. The call in [8], in assay [9] and in assay [10] was inactive. Besides, the AC50 in assay [3] was 0.666 µM (active).

Consider `C=C(C)CN(CC)c1c([N+](=O)[O-])cc(C(F)(F)F)cc1[N+](=O)[O-]`, for which the AC50 was 13.3 µM (active) in [1] and 9.5 µM (active) in assay [3]. Moreover, the result in assay [2], in assay [4], in assay [5], in assay [6], in assay [7] and in [8] was inactive. Also, the outcome in [9] and in assay [10] was inactive.

Consider `COC(=O)c1c(C(F)F)nc(C(F)(F)F)c(C2=NCCS2)c1CC(C)C`, for which the AC50 was 0.876 µM (active) in [1], 0.123 µM (active) in [3], 50 µM (active) in assay [4] and 26.8 µM (active) in [5]. For the same compound, the outcome in assay [2], in assay [6], in assay [7], in [8], in assay [9] and in assay [10] was inactive.

In the case of `COP(=S)(OC)SCn1nnc2ccccc2c1=O`, the AC50 in [1] is 36.3 µM (active); in [3] it was 5.87 µM (active); in [5], 31 µM (active); in assay [7] it was 32.5 µM (active); in [8] it was 19.8 µM (active). Further, the compound was called inactive in assay [2], in [4], in assay [6], in assay [9] and in [10].

With `CC1(C)CCC(=Cc2ccc(Cl)cc2)C1(O)Cn1cncn1` (stereo not given), the outcome in assay [1], in assay [2], in assay [5], in assay [6], in [7] and in assay [9] was inactive. In assay [10], the compound was called inactive. Also, the AC50 in assay [3] was 3.16 µM (active); in [4] it was 29.7 µM (active); in assay [8], 15 µM (active).

Turning to `COC(=O)NC(=S)Nc1ccccc1NC(=S)NC(=O)OC`, the concentration at half-maximal activity (AC50) is 21.3 µM (active) in assay [1], 7.61 µM (active) in assay [3] and 34 µM (active) in [4]. Moreover, the result in assay [2], in assay [5], in [6], in [7], in assay [8] and in assay [9] was inactive. Moreover, the outcome in assay [10] was inactive.

For the compound `CO/N=C(/C1=NOCCO1)c1ccccc1Oc1ncnc(Oc2ccccc2Cl)c1F`, the AC50 in assay [1] is 5.03 µM (active); in [2] it was 9.47 µM (active); in assay [3], 0.483 µM (active); in assay [8], 1.25 µM (active). Besides, the compound was classed as inactive in assay [4], in assay [5], in [6], in [7], in [9] and in assay [10].

Turning to `CC1(C)CON(Cc2ccccc2Cl)C1=O`, the outcome in [1], in assay [2], in assay [6], in assay [7], in [8] and in [9] was inactive. For the same compound, the call in [10] was inactive. In addition, the AC50 in assay [3] was 14.8 µM (active); in assay [4], 50 µM (active); in [5], 13.4 µM (active).

The values above are taken from PubChem BioAssay (EPA / NIEHS).
